# Bioassay records from PubChem.
# Shn3 inh set2 = reduces Shn3 3'UTR luciferase signal in osteoblasts; Clone20 osteoblast Shn3 3'UTR firefly luciferase, 24 h; inhibition, % at 12.5 µM; actives 0.52% (n = 360,000);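 active = mean inhibition of at least 75% with every replicate also reaching 75%; inconclusive = mean inhibition at least 75% but some replicate below; inactive = mean inhibition below 75%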;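 note: 0% = median of neutral control wells and 100% = pilot-screen positive control compound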
# Mdm2-MdmX inh = inhibitors of human Mdm2/MdmX interaction; SaOS-2 split-luciferase Mdm2/MdmX complementation, luminescence; AID 485346; inhibition, % at 8 µM; O15151+Q00987; actives 3% (n = 330,000);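 active = inhibition of at least 50% at 8 µM in the primary screen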
# Target sequence (O15151 whole entry, looked up): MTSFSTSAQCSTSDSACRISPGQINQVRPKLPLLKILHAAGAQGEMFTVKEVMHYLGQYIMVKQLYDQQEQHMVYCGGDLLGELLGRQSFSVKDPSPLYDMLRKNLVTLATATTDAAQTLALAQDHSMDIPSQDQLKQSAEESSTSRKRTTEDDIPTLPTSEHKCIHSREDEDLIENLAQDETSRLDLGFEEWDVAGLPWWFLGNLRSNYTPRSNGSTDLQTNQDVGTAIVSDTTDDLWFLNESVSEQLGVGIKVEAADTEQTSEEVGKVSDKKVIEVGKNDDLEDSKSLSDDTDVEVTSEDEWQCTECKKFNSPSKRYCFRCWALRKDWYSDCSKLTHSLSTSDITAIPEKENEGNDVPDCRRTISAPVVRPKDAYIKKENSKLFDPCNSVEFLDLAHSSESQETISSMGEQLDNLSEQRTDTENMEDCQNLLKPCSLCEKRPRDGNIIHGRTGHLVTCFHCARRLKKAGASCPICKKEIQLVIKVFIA
# Target sequence (Q00987 whole entry, looked up): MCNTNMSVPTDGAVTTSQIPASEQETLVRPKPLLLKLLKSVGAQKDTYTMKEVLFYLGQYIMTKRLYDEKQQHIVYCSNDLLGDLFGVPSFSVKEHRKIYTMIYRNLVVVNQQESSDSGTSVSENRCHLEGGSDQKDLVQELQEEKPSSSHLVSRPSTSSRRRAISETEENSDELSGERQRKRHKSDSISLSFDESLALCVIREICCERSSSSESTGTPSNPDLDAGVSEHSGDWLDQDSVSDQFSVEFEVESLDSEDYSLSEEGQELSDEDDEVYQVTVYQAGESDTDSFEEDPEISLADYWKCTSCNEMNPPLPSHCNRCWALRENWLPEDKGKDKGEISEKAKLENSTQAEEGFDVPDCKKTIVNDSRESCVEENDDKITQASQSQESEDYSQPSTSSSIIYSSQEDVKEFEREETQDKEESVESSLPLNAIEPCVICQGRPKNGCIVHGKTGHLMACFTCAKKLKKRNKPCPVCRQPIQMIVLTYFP
# PAX8 reporter = PAX8 transcriptional activity inhibition; RMG-I TPO-luciferase reporter, SteadyGlo, 24 h; inhibition, % at 12.6 µM; actives 1.2% (n = 360,000); AID 652154;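 active = mean replicate inhibition at least 60% with every replicate also reaching 60%; inconclusive = only one of the two criteria is met; inactive = mean below 60% and not all replicates reaching 60%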;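 note: luciferase light reporting Pax8 driven TPO promoter activity; plate controls were median of neutral control wells for no effect and mitoxantrone controls for full effect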
# Beta apoptosis = beta cell apoptosis inhibition; INS-1E cytokine-induced death, ATP luminescence, 48 h; percent of positive-control rescue, neutral wells zero; protection from apoptosis, % (no concentration beside the values); actives 0.8% (n = 300,000);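 active = Every replicate reaches about 75%, or at least half do and their mean reaches it too, limit read from the data; inconclusive = At least half of replicates reach the limit but their mean does not; inactive = Under half of replicates reach the limit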;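 note: 0% = cytokine-treated negative control wells and 100% = positive control rescue; higher means more ATP so stronger rescue from cytokine killing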
# Gli-Sufu antag = antagonists of Gli-Sufu signaling | inhibition, % at 5 µM | Sufu-KO-LIGHT fibroblasts, Gli luciferase reporter luminescence | actives 0.74% (n = 340,000);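 active = inhibition above about 55%, limit read from the data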;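 note: 0% = DMSO-treated cells and 100% = wells with medium but no cells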
# CSC inhib = blocks cancer stem cells | inhibition, % at 7.5 µM | actives 1.1% (n = 300,000) | cancer stem cell-like cells viability, luminescence; in the data active = inhibition above about 75%; inconclusive = no clear call, values can overlap the other calls; tested in HMLE shEcad cells
# Mdm2 MdmX conf = confirmation of human Mdm2/MdmX interaction inhibitors; shares compounds with Mdm2-MdmX inh; Mdm2-MdmX binding, luminescent assay; inhibition, % at 8 µM; actives 55% (n = 10,000); AID 489028; in the data active = inhibition above about 40%
# FLuc counter = counter-screen for Mdm2/MdmX inhibitors: full-length luciferase | shares compounds with Mdm2-MdmX inh | inhibition, % at 8 µM | actives 77% (n = 6,200) | SaOS-2 full-length luciferase counterscreen, luminescence;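 active = mean inhibition at 8 µM reaching about 37%, which flags the compound as non-specific, limit read from the data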;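 note: p53-null SaOS-2 cells with luciferase driven by a doxycycline-inducible promoter; compound on cells about two nights before reading with doxycycline added after day one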
# * hit, by the source's call; ? = inconclusive; nt = no result shown. Shown are actives, neighbours in structure and some others; about 4% of the full set was active somewhere.
SMILES,Shn3 inh set2,Mdm2-MdmX inh,PAX8 reporter,Beta apoptosis,Gli-Sufu antag,CSC inhib,Mdm2 MdmX conf,FLuc counter
O=C(CSc1nc2ccc(Nc3nc(N4CCOCC4)nc(N4CCOCC4)n3)cc2s1)Nc1ccccc1F,71.0,91.4*,nt,7.0,12.3,-4.1,25.7,nt
CC(C)C#Cc1cnc2c(c1)C(=O)N([C@H](C)CO)C[C@@H](C)[C@@H](CN(C)C(=O)Cc1ccncc1)O2,nt,nt,-5.1,nt,nt,nt,nt,nt
CCOC(=O)c1c(C)nc2sc3c(=O)n(-c4ccc(C(C)=O)cc4)nnc3c2c1-c1ccc(Cl)cc1,15.8,71.8*,nt,19.0,1.6,18.7,49.5*,49.2*
O=C(C[C@H]1CC[C@@H]2[C@H](COC[C@H](O)CN2CC2CCCCC2)O1)NCc1ccc(Cl)cc1,nt,nt,3.9,nt,nt,nt,nt,nt
O=C(Cc1csc(Nc2nc(=S)[nH]c3ccccc23)n1)NCc1ccc(Cl)cc1,9.6,73.6*,nt,6.0,nt,-3.8,5.8,nt
COc1ccccc1CN1[C@@H]2CN(C(=O)C3CCCCC3)c3ccccc3[C@@H]2[C@@H]1CO,nt,nt,24.5,nt,nt,nt,nt,nt
O=C(N=Nc1c(O)[nH]c2ccccc12)c1cc(NS(=O)(=O)c2cccs2)cc(NS(=O)(=O)c2cccs2)c1,-7.6,77.0*,-15.4,-4.6,2.1,7.5,30.8,79.9*
COc1ccccc1CNC(=O)OCc1nccnc1C(=O)Nc1ccc(Br)cn1,-3.4,54.6*,-19.7,-8.8,-10.1,-1.3,-6.8,nt
NS(=O)(=O)c1ccc(N2N=C(c3ccccc3)CC2c2ccccc2Br)cc1 (stereo unspecified),1.1,52.0*,-8.9,nt,3.9,nt,17.2,nt
Cc1cccc(S(=O)(=O)N2C[C@H](O)COC[C@@H]3O[C@@H](CC(=O)Nc4ccc(-c5ccccc5)cc4)CC[C@H]32)c1,nt,nt,41.0,nt,nt,nt,nt,nt
CSc1ccc(/C=N/Nc2cccc(C(=O)O)c2)cc1,75.3,nt,nt,nt,-197.1,nt,nt,nt
O=C(C[C@H]1C[C@H](C(=O)N2CCCCC2)[C@@]2(CCc3ccccc3)c3[nH]c4ccc(Cl)cc4c3CCN2C1=O)NCCc1ccccn1,32.6,25.8,nt,nt,13.8,nt,nt,nt
CNC(=O)C[C@@H]1CC[C@H]2[C@@H](COc3ccc(NC(=O)Cc4cccs4)cc3C(=O)N2C)O1,nt,nt,-0.6,nt,nt,nt,nt,nt
O=C(Oc1cccc(OC(=O)c2ccco2)c1)c1ccco1,1.2,10.3,0.3,-5.1,-4.7,3.4,nt,nt
CCCNC(=O)N1C[C@H](C)[C@H](OC)CN(C)C(=O)c2ccc(NC(=O)CCC)cc2OC[C@@H]1C,nt,nt,7.8,nt,nt,nt,nt,nt
CN1C(=O)c2cc(NC(=O)c3ccccc3Cl)ccc2OC[C@H]2O[C@H](CC(=O)O)CC[C@@H]21,nt,nt,13.0,nt,nt,nt,nt,nt
O=C(CN(c1cccc(Br)c1)S(=O)(=O)c1ccccc1)N/N=C/c1cc([N+](=O)[O-])ccc1O,-1.3,51.6*,18.6,nt,4.1,22.7,35.2,nt
O=C(CCl)N(Cc1ccccc1)c1ccccc1,17.2,96.3*,108.3*,-4.0,-16.6,5.9,96.3*,55.4*
C[C@H](CO)N1C[C@H](C)[C@@H](CN(C)C(=O)Nc2ccc(F)cc2)Oc2ccc(NC(=O)CCC(F)(F)F)cc2CC1=O,nt,nt,-8.1,nt,nt,nt,nt,nt
CCCNC(=O)Nc1ccc2c(c1)C(=O)N(C)C[C@@H](OC)[C@H](C)CN(C(C)=O)[C@@H](C)CO2,nt,nt,6.4,nt,nt,nt,nt,nt
Cc1ccc(Nc2c(N)c(=O)oc3ccccc23)cc1,-13.0,57.7*,nt,8.1,5.2,40.6,36.5,nt
CCc1ccc(S(=O)(=O)Nc2cccc(-c3ccc4nnc(C)n4n3)c2)s1,13.9,55.3*,-6.5,11.1,18.4,12.5,52.9*,85.0*
N/C(=N\OC(=O)N1CCOCC1)c1ccccc1,2.3,63.6*,nt,1.9,-39.5,26.4,6.5,nt
COc1ccc(CNC(=O)C[C@H]2C=C[C@@H](NC(=O)CN(C)C)[C@H](CO)O2)cc1,nt,nt,-19.5,nt,nt,nt,nt,nt
CNc1nc(N/N=C/c2cc([N+](=O)[O-])ccc2F)nc(Nc2ccccc2)n1,2.0,nt,7.6,nt,4.2,nt,nt,nt
SMILES,Shn3 inh set2,Mdm2-MdmX inh,PAX8 reporter,Beta apoptosis,Gli-Sufu antag,CSC inhib,Mdm2 MdmX conf,FLuc counter
COc1ccc(-n2ncc3c(N4CCN(c5cc(C)ccc5C)CC4)ncnc32)cc1,30.2,2.9,-3.2,6.2,-11.1,8.9,nt,nt
Cc1nc(SCC(=O)Nc2ccc(F)cc2)c(C#N)c(C)c1CC(=O)c1ccc(Br)cc1,32.9,96.7*,nt,-7.4,2.7,-1.5,76.1*,80.4*
C[C@@H]1CN([C@H](C)CO)C(=O)c2cc(NC(=O)CCC(F)(F)F)ccc2O[C@@H](C)CCCCO[C@@H]1CN(C)S(=O)(=O)c1cn(C)cn1,nt,nt,-6.2,nt,nt,nt,nt,nt
COc1cccc(Nc2nnc(SCC(=O)N(CC(C)C)CC(C)C)s2)c1,30.5,24.7,nt,13.4,-0.4,-12.6,nt,nt
CN1C(=O)c2cc(NC(=O)C3CCCC3)ccc2OC[C@@H]2O[C@@H](CC(=O)Nc3ccccc3)CC[C@H]21,nt,nt,21.5,nt,nt,nt,nt,nt
C[C@H](CO)N1C[C@H](C)[C@H](CN(C)S(=O)(=O)c2ccc(Cl)cc2)Oc2ccc(NC(=O)CCCN(C)C)cc2CC1=O,nt,nt,-9.0,nt,nt,nt,nt,nt
Cn1c(SCC(=O)Nc2cccc(Br)c2)nnc1-c1cc2ccccc2o1,-4.7,62.7*,nt,-2.3,-2.4,nt,-18.6,nt
O=C(CCS(=O)(=O)c1ccccc1)Nc1nc(-c2ccc(F)cc2)cs1,40.2,60.0*,9.9,9.8,41.7,?,43.2*,53.0*
Cc1ccccc1N(Cc1cc(=O)[nH]c2ccccc12)C(=O)CCl,12.3,95.8*,82.7*,-21.5,nt,22.0,73.2*,58.4*
O=C(CN1CCCc2ccccc21)N/N=C/c1ccccc1O,71.4,77.1*,35.0,98.8*,2.4,38.0,63.1*,19.3
Cn1c(=O)n(C)c2cc(NC(=O)c3cc4ccccc4o3)ccc21,-28.2,51.2*,nt,0.7,2.9,1.9,-9.8,nt
COc1cccc(S(=O)(=O)Nc2ccc3c(c2)[C@H]2C[C@H](CC(=O)NCc4cccc(F)c4)O[C@@H](CO)[C@H]2O3)c1,nt,nt,-7.8,nt,nt,nt,nt,nt
COc1cc(/C=C/[N+](=O)[O-])ccc1OC(=O)/C=C/c1ccc(F)cc1,56.4,72.8*,4.8,nt,34.1,nt,71.0*,50.9*
O=C(CCS(=O)(=O)c1ccc(Cl)cc1)Nc1nc(-c2cccnc2)cs1,4.0,70.4*,18.2,nt,1.5,10.7,31.8,71.9*
